# Compound activity deposited in PubChem by National Center for Advancing Translational Sciences (NCATS).
# Vif-A3G inh = inhibitors of Vif-APOBEC3G interaction; Q9HC16; HeLa A3G-eYFP + Vif (tagged APOBEC3G with the HIV-1 protein that degrades it), YFP fluorescence, overnight; Potency, µM (titrated, usually from 46.1 µM), for inactives: at the highest dose activity, negative = active, actives largely listed as inhibitors; actives 0.076% (n = 410,000); AID 602310; note: potency is the fitted concentration of half-maximal effect; % is set by controls: 0 for no effect and ±100 for the full control effect; nearly all actives have a fitted effect of over 60% in size
# Target sequence (Q9HC16 whole entry, looked up): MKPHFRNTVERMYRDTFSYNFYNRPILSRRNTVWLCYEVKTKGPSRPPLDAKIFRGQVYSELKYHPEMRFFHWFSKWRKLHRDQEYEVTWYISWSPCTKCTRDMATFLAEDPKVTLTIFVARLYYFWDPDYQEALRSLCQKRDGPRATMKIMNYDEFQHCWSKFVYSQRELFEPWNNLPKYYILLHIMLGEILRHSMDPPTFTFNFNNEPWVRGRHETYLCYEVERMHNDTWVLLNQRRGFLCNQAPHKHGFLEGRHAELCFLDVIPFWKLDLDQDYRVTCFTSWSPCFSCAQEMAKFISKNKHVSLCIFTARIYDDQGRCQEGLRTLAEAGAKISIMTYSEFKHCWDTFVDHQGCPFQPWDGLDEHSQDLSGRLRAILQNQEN
#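 HeLa cells stably expressing Vif and C-terminally eYFP-tagged A3G, seeded overnight at 37 deg C, then exposed to compound by pintool overnight at 37 deg C. Rise in yellow fluorescence (Ex 488/Em 500-530, Acumen) marks blocked Vif-driven A3G degradation.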
# PKM2 act = increases activity of human pyruvate kinase M2; purified PKM2, Kinase-Glo ATP luminescence, activation; response scale: 0% is enzyme alone, no compound; Potency, µM (series often up to 57.5 µM), without a hit: at the top dose activation, actives largely listed as activators; actives 0.34% (n = 260,000); AID 1631; note: potency is the fitted concentration of half-maximal effect; % is set by controls: 0 for no effect and ±100 for the full control effect; nearly all actives have a fitted effect of over 55% in size
#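 Purified hPK-M2 (>95% pure) converted ADP (0.1 mM final) to ATP with 0.5 mM PEP in 50 mM imidazole pH7.2, KCl, MgCl2, Tween 20, BSA; 1 h at room temperature. ATP detected by Kinase-Glo luminescence.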
# GoLoco inh red = inhibitors of human Gai1-RGS12 GoLoco interaction (red fluorophore). actives 0.44% (n = 230,000). P63096. AID 880. Gai1:RGS12 GoLoco peptide FP, rhodamine, 10 min. Potency, µM (top dose mostly 61.6 µM), inactives show top-dose activity, negative = inhibition, most hits filed as inhibitors; active = well fitted inhibition curve with a large enough effect, not every such curve was filed as active; inactive = no such curve, though single readings can be large or run the other way; note: potency is the fitted concentration of half-maximal effect; % is set by controls: 0 for no effect and ±100 for the full control effect; nearly all actives have a fitted effect of over 30% in size
# Target sequence (P63096 whole entry, looked up): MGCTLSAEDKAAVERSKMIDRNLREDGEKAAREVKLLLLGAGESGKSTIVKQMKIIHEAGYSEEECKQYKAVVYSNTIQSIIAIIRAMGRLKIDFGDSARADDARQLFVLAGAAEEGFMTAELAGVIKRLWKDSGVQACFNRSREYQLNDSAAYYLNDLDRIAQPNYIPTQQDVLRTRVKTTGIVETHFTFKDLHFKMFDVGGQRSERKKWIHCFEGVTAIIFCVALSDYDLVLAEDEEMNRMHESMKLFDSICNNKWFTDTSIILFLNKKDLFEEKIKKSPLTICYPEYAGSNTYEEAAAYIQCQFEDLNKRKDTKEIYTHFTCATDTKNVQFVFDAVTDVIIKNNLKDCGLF
# IL-2 act = IL-2 activation. IL-2 activation reporter assay, cell-based qHTS; stimulated with anti-CD3/CD4/CD28 beads; in transgenic mouse T cells. activation, % (series mostly up to about 46 µM). actives 0.065% (n = 360,000). AID 652025; in the data active = activation above about 50%; inconclusive = mostly about 30% to 49%; note: 0% is about no effect
#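 EGFP and DsRed fluorescence is measured by plate cytometry in unstimulated transgenic mouse T cells exposed to compound for 60 minutes, then stimulated 18 hours at 37 degrees C with anti-CD3/anti-CD4 beads plus anti-CD28.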
# Vif-A3F inh = blocks the Vif interaction with APOBEC3F; HeLa A3F-eYFP + Vif (tagged APOBEC3F with the HIV-1 protein that degrades it), YFP fluorescence increase; Potency, µM (series often up to 46.1 µM), without a hit: at the top dose activity, negative = active; actives 0.2% (n = 390,000); AID 602313; note: potency is the fitted concentration of half-maximal effect; % of control where 0% means no effect; nearly all actives have a fitted effect of over 65% in size
#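 HeLa cells stably expressing Vif plus C-terminally eYFP-tagged A3F were seeded, incubated overnight at 37 deg C, dosed with compound, incubated overnight again at 37 deg C. Yellow fluorescence (Ex 488/Em 500-530) reported blocked Vif-mediated A3F-eYFP degradation.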
# KAT2A inh = blocks human GCN5L2 histone acetyltransferase; Q92830; GCN5L2 HAT assay, ThioGlo1 CoA-SH fluorescence; Potency, µM (highest dose often 58.9 µM), inactives show at the highest dose activity change, negative = inhibition, usual class: inhibitors; actives 0.21% (n = 390,000); note: potency is the fitted concentration of half-maximal effect; % is set by controls: 0 for no effect and ±100 for the full control effect
#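 Fluorescence readout, Ex340nm/Em540nm: ThioGlo1 (50uM final) reacts with free CoA thiol released as 20nM GCN5L2 acetylates H3(1-25) peptide (75uM) using acetyl-CoA (70uM). Compound and enzyme sat 15 min beforehand; 20 min room-temperature reaction.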
# Starred values were filed as active, the others as inactive; ? = inconclusive; / = no result shown. Compounds with a hit are over-represented: about 0.77% of the library has one in this group of screens. Unless noted, calls come from the whole dose curve; as a rule, active = well fitted curve in the direction sought with a large enough effect; inconclusive = small, poorly fitted or top-dose-only effect, or another doubt; inactive = no such curve, though single readings can be large; an effect the other way counts as inactive or inconclusive.
SMILES,Vif-A3G inh,PKM2 act,GoLoco inh red,IL-2 act,Vif-A3F inh,KAT2A inh
Cc1nn(C)cc1CNC(=O)C1CCC(=O)N(CC2CCCCC2)C1 (centres undefined),0%,-1%,/,-3,-2%,-3%
CN1C(=O)c2ccccc2N(C)C1c1ccccc1Cl (centres undefined),-4%,6%,17%,-5,-31%,-17%
Cc1ccc(CN2CC(C(=O)OCc3ccccc3Cl)CC2=O)cc1 (centres undefined),2%,/,/,-5,2%,-20%
O=C1CSC(c2nn(-c3ccccc3)cc2-c2cc3ccccc3oc2=O)N1Cc1ccco1 (centres undefined),-9%,13%,6%,-2,-2%,-18%
COc1ccc(S(=O)(=O)N2CCc3cc(OC)c(OC)cc3C2)cc1,0%,7.9µM*,4%,0,-27%,-16%
COc1ccccc1/C=C/C=N/NC(=O)CCn1cnc2ccccc21,?,-2%,-7%,-2,1%,-8%
Cc1cc(NS(=O)(=O)c2ccc(NC(=O)CSc3nc4sc(C)c(C)c4c(=O)[nH]3)cc2)no1,2%,-3%,7%,1,4%,14µM*
Cc1nc2ccc(N=NN(C)C)cc2[nH]1,5%,10µM*,-3%,1,-1%,?
O=C(NCCc1ccccc1)c1c(O)c2cccc3c2n(c1=O)CC3,0%,-5%,3%,1,5%,-3%
COC(=O)c1ccc(NC(=O)c2sc3nc(-c4ccccc4)cn3c2C)cc1,1%,-2%,7%,-1,4%,-10%
CCSc1nnc(-c2ccccc2NC(C)=O)c(=O)[nH]1,3%,-10%,16%,3,-23%,-6%
CCOC(=O)Cc1csc(NC(=O)c2sc3nc4c(C)cc(C)cc4cc3c2N)n1,?,2%,38%,-1,25µM*,-12%
Cc1noc(/C=C/c2ccco2)c1S(=O)(=O)N1CCC(C(=O)N2CCc3ccccc3C2)CC1,7%,20µM*,39%,13,-3%,?
O=C1NC(=Nc2cccnc2)S/C1=C\c1cccc(F)c1,-9%,3%,141%,0,-15%,-27%
Nc1c(C(=O)Nc2ccc(Br)cc2)sc2nc(N3CCOCC3)c3c(c12)CCCC3,-1%,/,/,-2,0%,/
Cc1cc2oc3ccc(NCCCn4ccnc4)cc3c(=O)c2cc1C,?,/,/,6,22µM*,/
Clc1ccccc1C=NNc1ccccn1,-24%,/,/,-5,13%,/
COc1cc(/C=C2\SC(=O)N(c3cccc(Cl)c3)C2=O)cc([N+](=O)[O-])c1O,4%,7.9µM*,8%,-4,1%,?
Cc1sc2nc(CSc3nnnn3-c3ccc(Cl)cc3)[nH]c(=O)c2c1C,-19%,-2%,108%,5,32µM*,-7%
Cc1coc2c1c(C)cc1oc(=O)c(CC(=O)NCC(=O)O)c(C)c12,-2%,/,/,1,2%,?
C/C(CCC(C)C)=N\Nc1ccc(S(N)(=O)=O)cc1[N+](=O)[O-],-2%,0%,7%,1,0%,-9%
O=S(=O)(Nc1ccc(N2CCOCC2)nn1)c1ccccc1,-2%,14µM*,/,0,-9%,-3%
O=S(=O)(Nc1nc2ccccc2nc1Nc1cccc(S(=O)(=O)N2CCCCC2)c1)c1ccccc1,?,11%,-12%,0,10µM*,?
N#CC(C#N)=C1C=CC=CN1/C(=C\c1ccco1)C(=O)c1ccccc1,?,18%,3%,-1,20µM*,0%
COc1ccc2cc(/C=C3\SC(=S)NC3=O)c(N3CCOCC3)nc2c1,0%,21%,22%,-4,-15%,-24%
SMILES,Vif-A3G inh,PKM2 act,GoLoco inh red,IL-2 act,Vif-A3F inh,KAT2A inh
Cc1ccnc(SCc2cn3c(C)cc(C)nc3n2)n1,4%,0%,10%,1,-1%,-3%
O=C(CSc1nccn1Cc1ccccc1)Nc1ccccc1,-6%,11%,/,-5,-9%,-5%
CN(Cc1cnccn1)Cc1nc(Cc2cccc(F)c2)no1,11%,-1%,-10%,-3,-12%,3%
O=C(CN1C(=O)/C(=C/c2ccccc2)SC1=S)NNC(=O)c1ccccc1O,-10%,-2%,13%,3,18%,-16%
Cc1cc(NC(=O)CSc2ccc(-c3ccccc3)nn2)no1,-2%,16µM*,-7%,-1,-6%,?
CC(NS(=O)(=O)OCC(Cl)(Cl)Cl)c1ccc(Br)cc1 (centres undefined),3%,-19%,/,-2,-1%,-12%
CC(C)(C)NC(=O)C1Cc2ccccc2CN1C(=O)Nc1cccc(Cl)c1 (centres undefined),-3%,-1%,-10%,0,9%,14%
COc1cc(/C=C2\SC(=Nc3cccnc3)NC2=O)cc(OC)c1OC,?,-25%,184%,1,25µM*,?
C[N+](C)(C)CCN(Cc1ccc(Cl)cc1)c1ccccn1,1%,-2%,6.3µM*,-2,8%,-12%
CCOc1ccc(NC2=NCCC(=O)N2Cc2cccs2)cc1,2%,2%,-1%,0,-10%,-7%
Cc1cc(C)n(-c2nc3ccccc3nc2N2CCN(S(=O)(=O)c3ccc(F)c(C)c3)CC2)n1,0%,10µM*,-5%,-1,-8%,-2%
O=c1cc(CSc2nnnn2-c2ccccc2)nc2scc(-c3ccccc3)n12,0%,25µM*,44%,-2,/,-18%
CCOc1cc(/C=N/NC(=O)c2ccncc2)ccc1OS(C)(=O)=O,-5%,0%,-2%,0,-5%,1%
CN(C)c1ccc(NC(=O)CSCc2nc3c(nnn3Cc3ccc(F)cc3)c(=O)[nH]2)cc1,3%,22%,3.5µM*,-2,-13%,?
O=C(c1ccco1)N1CCN(Cc2nnc(-c3ccccc3F)o2)CC1,-1%,-6%,/,0,0%,-1%
COc1ccc(-c2nc(NC(=O)c3ccco3)sc2C)cc1,1%,/,/,-3,-1%,/
N#Cc1c(C(F)(F)F)cc(-c2ccc(Cl)c(Cl)c2)nc1SCCN1CCOCC1,-11%,-2%,25%,-1,?,0%
